Compound activity (PubChem)
Compounds with a hit are over-represented: about 3.3% of the library has one in this group of screens.
rCAG RNA binder: molecules binding r(CAG) RNA repeats. r(CAG) RNA repeat, TO-PRO-1 dye displacement fluorescence. inhibition, % at 3 µM. actives 1.3% (n = 370,000);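 active means inhibition above the plate cutoff, the mean of all test compounds on that plate plus 3 SD, cut at about 35% in these data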;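 further: higher means more dye released from RNA so lower well fluorescence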
PRMT1 inh: inhibitors of human PRMT1; actives 1.3% (n = 370,000); recombinant PRMT1, activity-based probe fluorescence polarization; Q99873; inhibition, % at 2.79 µM; AID 652257;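 active means inhibition above about 21% made by adding two undisclosed values, limit read from the data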
TLR9-MyD88 block: inhibitors of human TLR9-MyD88 binding. actives 0.21% (n = 340,000). CHO BLA complementation TLR9-MyD88, CCF4 FRET ratio. Q9NR96+Q99836. inhibition, % at 4.98 µM;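 active means inhibition above the mean over all tested compounds plus 3 SD, cut at about 21% in these data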
ABHD5-PLIN5 inh: inhibitors of human ABHD5-perilipin-5 interaction. Q00G26+Q8WTS1. Split G. princeps luciferase complementation, luminescence, 4 h. inhibition, % at 4 µM. actives 0.78% (n = 360,000). AID 602281;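 active means inhibition above the mean inhibition across every tested compound plus 3 SD, cut at about 22% in these data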
Target sequence (Q00G26 whole entry, looked up): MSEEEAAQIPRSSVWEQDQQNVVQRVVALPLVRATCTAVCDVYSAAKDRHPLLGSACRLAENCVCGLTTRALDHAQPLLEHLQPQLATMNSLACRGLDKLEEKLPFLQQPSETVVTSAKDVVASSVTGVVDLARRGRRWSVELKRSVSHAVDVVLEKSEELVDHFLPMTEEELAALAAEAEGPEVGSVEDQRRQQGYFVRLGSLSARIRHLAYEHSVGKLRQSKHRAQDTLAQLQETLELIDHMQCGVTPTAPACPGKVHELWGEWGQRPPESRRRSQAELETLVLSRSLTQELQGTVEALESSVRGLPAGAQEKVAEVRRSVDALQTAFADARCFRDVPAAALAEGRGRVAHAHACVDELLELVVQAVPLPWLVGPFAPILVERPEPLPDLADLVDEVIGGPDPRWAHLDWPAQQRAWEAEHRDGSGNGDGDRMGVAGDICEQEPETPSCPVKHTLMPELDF
Target sequence (Q8WTS1 whole entry, looked up): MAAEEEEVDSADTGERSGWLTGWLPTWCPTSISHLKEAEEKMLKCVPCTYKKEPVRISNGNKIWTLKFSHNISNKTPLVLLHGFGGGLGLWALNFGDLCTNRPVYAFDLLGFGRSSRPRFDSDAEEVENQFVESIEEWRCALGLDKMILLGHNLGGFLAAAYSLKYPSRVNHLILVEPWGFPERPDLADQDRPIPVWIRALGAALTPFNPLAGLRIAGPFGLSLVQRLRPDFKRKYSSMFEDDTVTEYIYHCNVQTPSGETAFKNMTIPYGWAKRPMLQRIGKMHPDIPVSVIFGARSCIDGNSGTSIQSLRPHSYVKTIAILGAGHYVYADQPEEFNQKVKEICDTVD
NOD2-RIPK2 inh: NOD2-RIPK2 protein interaction inhibition | O43353 | CHO BLA complementation NOD2-RIPK2, CCF4 ratio | inhibition, % at 4.98 µM | actives 0.38% (n = 360,000) | AID 624267; in the data active means inhibition above about 21%
TLR4 MyD88 comp: blocks binding of human TLR4 to MyD88 | inhibition, % at 8.4 µM | AID 861 | HeLa CL3-4 TLR4/MyD88 BLA complementation, FRET ratio | O00206+Q99836 | actives 0.18% (n = 200,000); in the data active means inhibition above about 25%
rCAG bind conf: r(CAG) RNA repeat binding, confirmation; shares compounds with rCAG RNA binder; TO-PRO-1 dye displacement fluorescence; inhibition, % at 3 µM; actives 70% (n = 4,300); AID 652065;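 active means inhibition above a per-plate cutoff, the mean inhibition of sample wells plus 3 SD, cut at about 35% in these data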;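 further: loss of TO-PRO-1 fluorescence as compound displaces dye from 1x1 AA loop RNA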
DNA CAG counter: counter-screen for rCAG RNA binders: DNA CAG dye complex inhibitors; shares compounds with rCAG RNA binder; actives 94% (n = 4,300); inhibition, % at 3 µM; d(CAG) DNA oligo TO-PRO-1 dye displacement, fluorescence;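 active means inhibition above its plate's cutoff, the mean test-well inhibition plus 3 SD, cut at about 4.8% in these data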;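 further: hits displace the dye from DNA and so lower well fluorescence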
Hits are given with their value; 0 = inactive; - = not tested or not shown.

SMILES	rCAG RNA binder	PRMT1 inh	TLR9-MyD88 block	ABHD5-PLIN5 inh	NOD2-RIPK2 inh	TLR4 MyD88 comp	rCAG bind conf	DNA CAG counter
CCOc1ccc(C(=O)N2CCCCCC2)cc1	0	0	0	0	0	0	-	-
CCOC(=O)c1ccc2c(c1)n(CC)c(/C=C/N(C)c1ccccc1)[n+]2CC	0	0	0	0	0	0	-	-
c1ccc(CN=C2NN=C(c3cc4ccccc4o3)CS2)cc1	0	0	0	0	0	0	-	-
Cc1ccccc1NS(=O)(=O)c1nnc(NC(=O)c2ccccc2F)s1	0	0	0	0	0	-	-	-
COc1ccc(C(C)=NNc2ccc([N+](=O)[O-])cc2S(=O)(=O)Nc2ccccc2C(=O)O)c(OC)c1	77	0	0	0	0	-	93	78
COc1cc(C=NNc2ccc(S(=O)(=O)Nc3ccccc3C(=O)O)cc2[N+](=O)[O-])ccc1O	90	0	0	0	0	-	91	69
C=CCOc1cccc(C(=O)N2CCCC(CCC(=O)NCc3ccccc3F)C2)c1 (centres undefined)	0	0	0	0	0	0	-	-
COc1ccc(/C=C/C(O)=C2/C(=O)N(C)C3(C)CC2c2ccccc2O3)cc1 (centres undefined)	0	0	0	0	0	0	-	-
O=C(O)CSc1cc(C(=O)c2cc(F)ccc2O)cn2c(=O)c3c(-c4ccccc4)csc3nc12	85	0	0	0	0	-	90	70
O=C(OCC(=O)N1CCCCC1)c1cc2ccccc2cc1O	0	0	0	0	0	0	-	-
COc1ccc(N2C(=O)C(Cl)=C(N3CCOCC3)C2=O)cc1	0	0	0	0	0	-	-	-
Cc1cnc(-c2nc3ccccc3n2C(C(=O)NC(C)(C)C)c2ccncc2)cn1 (centres undefined)	0	0	-	0	0	-	-	-
CCc1cc(-c2nnn(CCC3COCCO3)c2CC)ccc1-c1cn(Cc2ccccc2)nn1 (centres undefined)	0	0	0	0	0	-	-	-
CCCCC(=O)N(C)c1c(C)nc2ccc(C(=O)N(CC)CCN(C)C)cn12	0	0	-	0	0	-	-	-
O=C(O)c1cc([N+](=O)[O-])cc([N+](=O)[O-])c1N1CCN(c2cccc(C(F)(F)F)c2)CC1	41	0	0	0	0	-	0	5.7
O=[N+]([O-])c1cc(S(=O)(=O)O)cc([N+](=O)[O-])c1NN(c1ccccc1)c1ccccc1	48	0	0	0	0	-	36	11
C=CCn1c(C)cc(C(=O)COC(=O)/C=C/c2c(C)nn(C3CCS(=O)(=O)C3)c2Cl)c1C (centres undefined)	0	0	0	0	0	-	-	-
C[C@H](c1ccccc1)N1C[C@H](COCc2ccccc2)Oc2cc(N3CC[C@@H](O)C3)ccc2S1(=O)=O	0	0	-	0	0	-	-	-
Cc1ccc(S(=O)(=O)N2CCCCC2CCNC(=O)C(=O)NCc2ccncc2)cc1 (centres undefined)	0	0	0	0	0	-	-	-
O=c1[nH]n2c(=O)c3c([nH]c2c1N=Nc1cccc(C(F)(F)F)c1)CCCC3	98.8	0	0	0	0	0	76.4	42.3
O=C(c1ccc(Cl)cc1)N1CCc2ccccc21	0	0	0	0	0	-	-	-
COc1ccc(CCNC(=O)c2ccccc2NS(=O)(=O)c2c(F)cccc2F)cc1	48	0	0	0	0	-	0	9.9
CC(C)C(c1nnnn1C(C)(C)C)N1CCN(c2cccc(Cl)c2)CC1 (centres undefined)	0	0	0	0	0	0	-	-
O=C1/C(=C\c2ccc(Br)cc2)SC(=S)N1NS(=O)(=O)c1ccccc1	0	0	0	0	0	-	-	-
Cc1ccc2c(c1)c1ccc3c(c1n2C)C(=O)C=CC3=O	51	0	0	0	0	-	0	9.6
SMILES	rCAG RNA binder	PRMT1 inh	TLR9-MyD88 block	ABHD5-PLIN5 inh	NOD2-RIPK2 inh	TLR4 MyD88 comp	rCAG bind conf	DNA CAG counter
COc1cc(NS(=O)(=O)c2ccc(NS(=O)(=O)c3ccc(C)cc3)cc2)nc(OC)n1	0	0	0	0	0	-	-	-
Clc1ccc(-c2ccc(-c3nn4c(-c5ccco5)nnc4s3)o2)cc1	35	0	0	0	0	0	0	9.1
CC(=O)Nc1ccc(Nc2nc(-c3cc4ccccc4oc3=O)cs2)cc1	0	0	0	0	0	-	-	-
O=C(CCn1nnc(-c2cccs2)n1)N1CCCCC1	0	0	-	-	-	-	-	-
O=[N+]([O-])c1cc(S(=O)(=O)Nc2cccc(C(F)(F)F)c2)ccc1-n1nnc2ccccc21	78	0	0	0	0	0	69	33
CCOC(=O)c1c(NC(=O)CSc2nnc(C)c(=O)[nH]2)sc(C)c1-c1ccc(C)cc1	43	0	0	0	0	-	79	44
CCc1cc(C(=O)Nc2ccc(S(=O)(=O)NC3=NCCCCC3)cc2)sc1C	0	0	0	0	0	-	-	-
COCCN1C[C@@H](CO)O[C@@H](n2cnc3c(NCCO)ncnc32)C1	0	0	-	0	0	-	-	-
O=C(Nc1c(C(=O)O)[nH]c2ccc(F)cc12)c1cccc(C(F)(F)F)c1	63.0	0	0	0	0	-	38.8	8.8
O=C(Nc1cc(S(=O)(=O)Nc2ccccc2F)ccc1Cl)c1ccc(F)cc1F	47	0	0	0	0	-	42	13
CCOC(=O)C1(C)CCCN(C(=O)c2ccc(OC)c(OC)c2)C1 (centres undefined)	0	0	-	0	0	-	-	-
C[C@H](CO)N1C[C@H](C)[C@@H](CN(C)C(=O)CN2CCOCC2)Oc2ncc(-c3cncnc3)cc2C1=O	0	0	0	0	0	-	-	-
CCc1nnc(NS(=O)(=O)c2ccc(N3C(=O)C4CC=C(Cl)CC4C3=O)cc2)s1 (centres undefined)	49.1	0	0	0	0	0	0	7.6
C#CCOCCOCCOCCNc1nc(N2CCN(C(=O)CCCCCCCCCCNC(=O)Cn3cc(C[C@@H](C)O)nn3)CC2)nc(N2CCN(C(=O)CCCCCCCCCCNC(=O)Cn3cc(C[C@@H](C)O)nn3)CC2)n1	0	0	0	0	0	-	-	-
CC1=C(C(=O)OCc2ccccc2)C(c2ccccc2OS(=O)(=O)c2ccc(C)cc2)NC(=O)N1CCCC(=O)O (centres undefined)	35	0	-	-	-	-	62	21
COc1ccc(-c2cc(-c3ccc(Cl)cc3)c(C#N)c(SCC(=O)O)n2)cc1	80	0	0	0	0	-	85	55
CC(=O)c1cccc(NC(=S)NNC(=O)c2ccc(C)c([N+](=O)[O-])c2)c1	40.6	0	0	0	0	0	38.0	15.1
N#Cc1c(-c2ccccc2)ccnc1N1CCOCC1	0	0	0	0	0	0	-	-
COc1ccccc1-n1c(C)cc(/C=C2/C(=N)N3C(=NC2=O)SN=C3S(C)(=O)=O)c1C	79.7	0	0	0	0	0	77.3	42.4
O=C(Nc1ccncc1)c1ccc2ncsc2c1	0	0	0	0	0	-	-	-
Cc1ccc(-c2nc3ccc(C)cn3c2Cc2cccc(Cl)c2)cc1	0	0	-	0	0	-	-	-
O=C(Nc1ccccc1C(=O)O)c1cc(S(=O)(=O)N2CCCCC2)c(Cl)cc1Cl	70	0	0	0	0	-	62	20
